Assay results from the supplement of paper PMC12350171.
Where a name gives a salt, the structure may show the parent alone.

Key:
Conditions in all cases: 20 µM
[1] = test system: Salmonella enterica typhimurium; test: growth AUC normalised to DMSO control (fraction of control); higher = less growth inhibition, active = hit call of the paper
Summary of the method: (§1)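 Hemin and NAD were added to the medium for Haemophilus parainfluenzae. All pathogens, after two anaerobic passages, were inoculated at a starting OD578 of 0.01 into pre-reduced mGAM plates with 20 μM compound and 1% DMSO under breathable seals, and OD578 was read hourly for 24 h in three biological replicates. AUC of each growth curve was obtained with the trapezoidal rule up to the exponential-to-stationary transition and normalised to DMSO controls from the same plate.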

Shigella flexneri = test: as above
Summary of the method: as §1

Vibrio cholerae = test: as above
Summary of the method: as §1

[2] = test system: Yersinia pseudotuberculosis; test: as above
Summary of the method: as §1

P. vulgatus RND KO = test: growth AUC normalised to DMSO control (median) (fraction of control); higher = less growth inhibition, active = hit call of the paper
Summary of the method: (§2)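 After two overnight anaerobic passages, strains were inoculated at OD578 0.01 into mGAM in 96-well plates containing approved-drug library compounds at 20 μM and 1% DMSO. Growth was followed by reading OD578 hourly for 24 h within an anaerobic incubator. Area under the curve, taken by the trapezoidal rule up to the start of stationary phase, was normalised to same-plate vehicle wells, and the median of three biological replicates is listed.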

P. vulgatus WT = test: as above
Summary of the method: as §2

[3] = test system: S. enterica typhimurium WT; test: as above
Summary of the method: as §2

[4] = test system: S. enterica typhimurium tolC KO; test: as above
Summary of the method: as §2

Measured: growth AUC normalised to DMSO control
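For growth AUC normalised to DMSO control (median) in this document: active when median AUC fell below 0.1.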

CCN(CC)CCNC(=O)c1cc(S(C)(=O)=O)ccc1OC [Tiapride hydrochloride]
inactive: [1] 0.985 | Shigella flexneri 0.992 | Vibrio cholerae 1 | [2] 1.01 | P. vulgatus RND KO 0.961 | P. vulgatus WT 0.952 | [3] 0.992 | [4] 0.999

C#C[C@]1(OC(C)=O)CC[C@H]2[C@@H]3CCC4=C[C@@H](OC(C)=O)CC[C@@H]4[C@H]3CC[C@@]21C [Ethynodiol diacetate]
inactive: [1] 0.971 | Shigella flexneri 0.988 | Vibrio cholerae 0.963 | [2] 0.986 | P. vulgatus RND KO 0.922 | P. vulgatus WT 0.954 | [3] 0.997 | [4] 0.941

CCn1cc(C(=O)O)c(=O)c2cc(F)c(N3CCNCC3)cc21 [Norfloxacin]
active: [1] 0.00731 | Shigella flexneri 0.0176 | Vibrio cholerae 0.0427 | [2] 0.0323 | [3] 0.00734 | [4] 0.0069
inactive: P. vulgatus RND KO 0.922 | P. vulgatus WT 0.865

NS(=O)(=O)c1cc2c(cc1Cl)NCNS2(=O)=O [Hydrochlorothiazide]
inactive: [1] 1.02 | Shigella flexneri 0.994 | Vibrio cholerae 1.05 | [2] 1.01 | P. vulgatus RND KO 0.981 | P. vulgatus WT 0.997 | [3] 0.996 | [4] 1.02

OC(c1cc(C(F)(F)F)nc2c(C(F)(F)F)cccc12)C1CCCCN1 (stereo not given) [Mefloquine hydrochloride]
inactive: [1] 0.997 | Shigella flexneri 0.975 | Vibrio cholerae 1 | [2] 0.99 | P. vulgatus RND KO 0.719 | P. vulgatus WT 0.777 | [3] 0.998 | [4] 0.948

C=C1c2c(Cl)ccc(O)c2C(O)=C2C(=O)[C@]3(O)C(O)=C(C(N)=O)C(=O)[C@@H](N(C)C)[C@@H]3[C@@H](O)[C@H]12.O=C(O)c1cc(S(=O)(=O)O)ccc1O [Meclocycline sulfosalicylate]
active: [1] 0.00503 | Shigella flexneri 0.015 | Vibrio cholerae 0.0396 | [2] 0.0398 | P. vulgatus RND KO 0.0142 | P. vulgatus WT 0.022 | [3] 0.0103 | [4] 0.00967

C#C[C@]1(O)CC[C@H]2[C@@H]3CCC4=C(CCC(=O)C4)[C@H]3CC[C@@]21C [Norethynodrel]
inactive: [1] 1 | Shigella flexneri 1 | Vibrio cholerae 0.994 | [2] 0.992 | P. vulgatus RND KO 0.992 | P. vulgatus WT 1.01 | [3] 0.996 | [4] 0.993

CN1CCC(=C2c3ccccc3Sc3ccccc32)CC1 [Pimethixene maleate]
inactive: [1] 0.988 | Shigella flexneri 0.948 | Vibrio cholerae 0.853 | [2] 1.02 | P. vulgatus RND KO 0.812 | P. vulgatus WT 0.776 | [3] 1 | [4] 0.956

C[C@H](CCC(=O)O)[C@H]1CC[C@H]2[C@@H]3C(=O)C[C@@H]4CC(=O)CC[C@]4(C)[C@H]3CC(=O)[C@]12C [Dehydrocholic acid]
inactive: [1] 0.98 | Shigella flexneri 0.968 | Vibrio cholerae 0.983 | [2] 0.957 | P. vulgatus RND KO 1.01 | P. vulgatus WT 0.983 | [3] 0.999 | [4] 0.66

CCN1CCN(C(=O)N[C@@H](C(=O)N[C@@H]2C(=O)N3C(C(=O)O)=C(CSc4nnnn4C)CS[C@H]23)c2ccc(O)cc2)C(=O)C1=O [Cefoperazone dihydrate]
active: [1] 0.0254 | Shigella flexneri 0.0208 | Vibrio cholerae 0.0794 | [2] 0.16 | P. vulgatus RND KO 0.00991 | P. vulgatus WT 0.00365 | [4] 0.00245
inactive: [3] 0.144

CC(C)c1c(C(=O)Nc2ccccc2)c(-c2ccccc2)c(-c2ccc(F)cc2)n1CC[C@@H](O)C[C@@H](O)CC(=O)O [Atorvastatin]
inactive: [1] 1.01 | Shigella flexneri 1.04 | Vibrio cholerae 1.04 | [2] 1.01 | P. vulgatus RND KO 1.01 | P. vulgatus WT 1 | [3] 0.993 | [4] 0.994

Cc1c(N)c(=O)n(-c2ccccc2)n1C [Ampyrone]
inactive: [1] 0.996 | Shigella flexneri 0.998 | Vibrio cholerae 0.965 | [2] 0.986 | P. vulgatus RND KO 1.04 | P. vulgatus WT 1 | [3] 1 | [4] 1

Nc1nc(N)nc(-c2cc(Cl)ccc2Cl)n1 [Irsogladine maleate]
inactive: [1] 0.998 | Shigella flexneri 1 | Vibrio cholerae 0.999 | [2] 0.995 | P. vulgatus RND KO 0.959 | P. vulgatus WT 0.977 | [3] 0.999 | [4] 1

Cc1cc2c(cc1S(N)(=O)=O)S(=O)(=O)CCC2 [Meticrane]
inactive: [1] 1.01 | Shigella flexneri 0.996 | Vibrio cholerae 1.01 | [2] 1.01 | P. vulgatus RND KO 1.03 | P. vulgatus WT 1.01 | [3] 1.02 | [4] 1.01

CC[C@@]1(O)C(=O)OCc2c1cc1n(c2=O)Cc2cc3c(CN(C)C)c(O)ccc3nc2-1 [Topotecan]
inactive: [1] 1.05 | Shigella flexneri 1.04 | Vibrio cholerae 1.03 | [2] 1.02 | P. vulgatus RND KO 1.01 | P. vulgatus WT 1.02 | [3] 1.02 | [4] 0.983
